High-throughput results deposited in PubChem BioAssay by Johns Hopkins Ion Channel Center.
An excerpt weighted towards active compounds, which were near 1.6% of everything screened.
KCNQ2 pot: potentiators of rat KCNQ2 potassium channel. AID 2239. CHO-K1 KCNQ2, FluxOR thallium flux fluorescence; stronger effect = higher value. B-score at 10 µM. hit rate 0.54% among 310,000;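 active = fluorescence ratio B-score at least 3 SD of library B-scores, with initial fluorescence B-score within 3 of them, cut at about 5.3 in these data; same plate scores as AID 2156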;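 also: B-score of peak minus minimum over baseline fluorescence ratio after K+ and Tl+ stimulus; positive B-score means potentiation of KCNQ2 with more thallium influx and brighter signal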
KCNQ2 inh: blocks the rat KCNQ2 potassium channel; AID 2156; CHO-K1 KCNQ2, FluxOR thallium flux, 20 min; stronger effect = lower value; B-score at 10 µM; hit rate 1.1% among 310,000; O88943;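 active = fluorescence ratio B-score at most minus 3 library SDs, with starting brightness B-score within 2 library SDs, cut at about -5.5 in these data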
Kir21 conf inh: confirmation of mouse Kir2.1 potassium channel inhibitors | shares compounds with KCNQ2 pot | Kir2.1-expressing cells, FluxOR thallium flux fluorescence; stronger effect = lower value | Tl flux remaining, % of negative control (stronger effect = lower value), % at 10 µM | hit rate 41% among 2,300 | AID 2032;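 active = Primary-screen hit whose thallium flux fell at least 3 control SD below untreated wells in both duplicates, with normal baseline fluorescence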;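 also: 0% = blank wells without stimulus and 100% = stimulated no-compound controls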
HEK293 ctr: counter-screen for Kir2.1 inhibitors: effect in parental HEK293 cells; shares compounds with KCNQ2 pot; AID 2105; FluxOR signal as % of negative control (100 = no effect), % at 10 µM; hit rate 19% among 2,300; FluxOR thallium flux fluorescence; 0% = unstimulated blank wells;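 active = dye signal at least 3 control SD above or below untreated wells in both duplicates, raw fluorescence within 3, either direction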;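 also: percent is based on the flux ratio of peak minus minimum fluorescence over baseline F0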
CHO-K1 Tl ctr: parental CHO-K1 activity in KCNQ2 potentiator counter-screen | shares compounds with KCNQ2 pot | parental CHO-K1 cells, FluxOR thallium flux fluorescence; zero = vehicle mean+3SD, 100% = vehicle-minus-blank window | activity increase over 3SD of controls, % at 10 µM | hit rate 43% among 1,200;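 active = signal rise of at least 3 SD above the untreated control mean, in both duplicate wells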;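 also: counter screen of KCNQ2 potentiator hits so any rise reflects channel-independent effects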
KCNQ1 sel pot: tests whether KCNQ2 potentiators also act on human KCNQ1; shares compounds with KCNQ2 pot; CHO KCNQ1 stable, FluxOR thallium flux fluorescence; beyond 3SD, as % of vehicle-control signal; activation over 3SD threshold, % at 10 µM; hit rate 28% among 1,200;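 active = fluorescence ratio rise of at least 3 SD of vehicle wells above their mean, in both replicate wells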;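 also: 0% = vehicle mean plus 3 SD and 100% = vehicle minus unstimulated blank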
Target sequence (P51787 whole entry, looked up): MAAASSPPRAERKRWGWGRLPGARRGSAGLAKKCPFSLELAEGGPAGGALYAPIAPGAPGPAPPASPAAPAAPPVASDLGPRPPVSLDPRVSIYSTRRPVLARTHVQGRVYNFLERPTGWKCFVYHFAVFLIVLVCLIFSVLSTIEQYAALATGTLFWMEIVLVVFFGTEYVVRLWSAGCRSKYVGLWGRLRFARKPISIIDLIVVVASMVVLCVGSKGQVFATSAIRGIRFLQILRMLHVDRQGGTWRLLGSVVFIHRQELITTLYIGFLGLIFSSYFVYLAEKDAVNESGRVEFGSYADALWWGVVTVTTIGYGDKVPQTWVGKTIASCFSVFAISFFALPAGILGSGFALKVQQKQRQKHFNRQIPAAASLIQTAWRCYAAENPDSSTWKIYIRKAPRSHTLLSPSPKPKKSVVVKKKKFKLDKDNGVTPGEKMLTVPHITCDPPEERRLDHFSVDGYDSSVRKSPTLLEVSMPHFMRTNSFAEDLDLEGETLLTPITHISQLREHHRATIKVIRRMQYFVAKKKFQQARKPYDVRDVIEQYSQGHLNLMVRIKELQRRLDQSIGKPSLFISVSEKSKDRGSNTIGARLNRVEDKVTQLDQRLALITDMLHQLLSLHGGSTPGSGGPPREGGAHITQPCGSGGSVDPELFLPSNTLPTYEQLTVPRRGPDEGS
KCNQ2 pot conf: rat KCNQ2 channel potentiator confirmation; CHO-KCNQ2 cells, FluxOR thallium flux fluorescence; potentiation, less the hit threshold, % at 10 µM; hit rate 68% among 1,200; shares compounds with KCNQ2 pot; AID 2287;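 active = fluorescence ratio rising 3 SD or more over the vehicle control mean in both replicates, plus primary screen hit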;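 also: peak minus minimum thallium fluorescence divided by baseline after K/Tl stimulus; 0% = vehicle mean plus 3 SD and 100% = vehicle minus unstimulated blank difference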
Kir21 spec: tests whether KCNQ2 potentiators also affect mouse Kir2.1; activity over 3SD threshold, % at 10 µM; AID 2345; shares compounds with KCNQ2 pot; HEK293 Kir2.1, FluxOR thallium flux fluorescence; hit rate 2% among 1,200;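 active = fluorescence ratio rise of at least 3 SD above the vehicle-control mean, seen in both replicates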;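 also: 0% = vehicle mean plus 3 SD and 100% = vehicle minus no-stimulus blank window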
KCNQ2 W236L pot: KCNQ2 potentiators acting on retigabine-insensitive rat KCNQ2 W236L mutant; shares compounds with KCNQ2 pot; CHO KCNQ2-W236L, automated patch clamp current; current increase over 3SD of negative controls (%), stronger effect = higher value, % at 25 µM; hit rate 10% among 940; AID 2558;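 active = current increase at least 3 SD of the untreated controls above them in both duplicate recordings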
* hit, by the source's call; i = inactive; nt = no result given.

SMILES	KCNQ2 pot	KCNQ2 inh	Kir21 conf inh	HEK293 ctr	CHO-K1 Tl ctr	KCNQ1 sel pot	KCNQ2 pot conf	Kir21 spec	others
COc1ccc(S(=O)(=O)N2CCC(C(=O)NCc3cccnc3)CC2)cc1OC	nt	i	nt	nt	nt	nt	nt	nt
CS(=O)(=O)N(CC(=O)N1CCCCC1)C1CCCCC1	13*	i	i	i	-8	-25	-12	-23
Nc1cc(N2CCCCC2)c(Cl)cc1[N+](=O)[O-]	9.2*	i	i	i	139*	-17	45*	-27	KCNQ2 W236L pot=28%*
O=[N+]([O-])c1ccc(Nc2ccc(Cl)cc2)nc1	14*	i	i	i	-1	-21	18*	-23	KCNQ2 W236L pot=i
O=c1c(O)c(-c2cccs2)oc2ccc(Cl)cc12	15	i	i	i	-18	-16	70*	-29	KCNQ2 W236L pot=24%*
COc1ccc(OC)c(NC(=O)C2CCCC2)c1	2.4	i	nt	nt	nt	nt	nt	nt
CN1CCN(CC(O)COc2ccc(Cl)cc2)CC1 (centres undefined)	0.21	i	nt	nt	nt	nt	nt	nt
Cc1ccc(-n2c(SCC(=O)N(C)C)nnc2-c2ccco2)cc1	1.4	i	nt	nt	nt	nt	nt	nt
O=C(/C=C/c1ccc(OCc2ccccc2)c(OCc2ccccc2)c1)c1cccnc1	nt	i	nt	nt	nt	nt	nt	nt
CC/C(=N\NC(=O)c1ccc(-c2ccccc2)cc1)C12CC3CC(CC(C3)C1)C2	0.19	i	nt	nt	nt	nt	nt	nt
COc1ccc(CNCCC(c2ccc(OC(C)C)cc2)c2ccccc2OC)cc1 (centres undefined)	nt	i	29%*	i	nt	nt	nt	nt
CCN1CCN(C(=O)c2cc(COc3ccc(F)cc3F)on2)[C@@H](C)C1=O	1.5	i	nt	nt	nt	nt	nt	nt
O=C(c1ccco1)N1CCN(CCOCCOc2cccc3ccccc23)CC1	0.35	i	nt	nt	nt	nt	nt	nt
O=C(COc1ccc(Br)cc1Cl)NC1CCCCC1	0.71	i	nt	nt	nt	nt	nt	nt
CCC(C(=O)OCC(=O)Nc1cc(Cl)cc(Cl)c1)c1ccccc1 (centres undefined)	nt	i	nt	nt	nt	nt	nt	nt
CCC[C@H](CN[C@@H](CNC)[C@H](C)CC)NCCc1cc(C(F)(F)F)cc(C(F)(F)F)c1	nt	i	nt	nt	nt	nt	nt	nt
CCCCOc1ccc(Br)cc1/C(C)=N/NC1=NCCN1	nt	i	i	i	nt	nt	nt	nt
Cc1cc(Br)c(NC(=O)CN(C)CCOc2ccccc2)c(Br)c1	nt	i	nt	nt	nt	nt	nt	nt
COc1ccc(N2CCC(CNC(=O)Nc3ccc(C)c(C)c3)C2)cc1 (centres undefined)	1.2	i	nt	nt	nt	nt	nt	nt
CCc1ccc(NC(=O)C(=O)NNC(=O)c2ccc(OC)cc2)cc1	25*	i	i	i	-13	-45	-3	-25	KCNQ2 W236L pot=i
CCOC(=O)/C(=C\c1cccnc1)C(=O)c1cc(C(C)=O)c(Nc2ccccc2)s1	nt	i	nt	nt	nt	nt	nt	nt
COc1ccccc1NC(=O)CC12CC3CC(CC(Br)(C3)C1)C2	6.7*	i	i	i	-3	41*	23*	-17	KCNQ2 W236L pot=i
CN(C)CCNC(=O)c1cc2c(s1)-c1ccc(Cl)cc1SC2	-7.6	-7.6*	i	i	nt	nt	nt	nt
O=C(NNC(=S)NC(=O)c1ccc(Br)cc1)c1ccc([N+](=O)[O-])cc1	0.06	i	nt	nt	nt	nt	nt	nt
COc1cc(CNCCc2ccc(F)cc2)ccc1OCc1ccc(Cl)nc1	nt	i	32%*	i	nt	nt	nt	nt
Cc1ccc(NC(=O)CN(C)CC(=O)Nc2ccccc2-c2ccccc2)cc1	nt	i	nt	nt	nt	nt	nt	nt
COc1ccc(CN2C(=O)CN=C2Nc2cc(C)ccc2C)cc1	15*	i	i	i	0.6*	9.2*	-33	-41
CC(=O)N1CCN(CC(=O)NC(=O)Nc2ccc3c(c2)OCCO3)CC1	1.7	i	nt	nt	nt	nt	nt	nt
CCCCCCCC(=O)N/N=C/c1ccc(Br)cc1	0.99	i	nt	nt	nt	nt	nt	nt
